Molecules are shown by their SMILES. The source made the active and inactive calls. No rule for the calls is given here.

This passage reports ACh response, % max results from PubChem BioAssay AID1929 (Vanderbilt High Throughput Screening Facility, 2009).

The target of the experiment is Muscarinic acetylcholine receptor M3 (Homo sapiens) (UniProt P20309). The experiment in a line: ACh potency shift at human M3 – cell-based, analogs, calcium, selectivity assay for M4 PAM project, SAR follow-up (AID 1929). The note with it: hM3 cells, ACh CRC fold-shift, calcium mobilization; with ACh 0.1 µM; with compound at fixed dose.
Chain of Muscarinic acetylcholine receptor M3 (Homo sapiens) (P20309 whole entry, looked up): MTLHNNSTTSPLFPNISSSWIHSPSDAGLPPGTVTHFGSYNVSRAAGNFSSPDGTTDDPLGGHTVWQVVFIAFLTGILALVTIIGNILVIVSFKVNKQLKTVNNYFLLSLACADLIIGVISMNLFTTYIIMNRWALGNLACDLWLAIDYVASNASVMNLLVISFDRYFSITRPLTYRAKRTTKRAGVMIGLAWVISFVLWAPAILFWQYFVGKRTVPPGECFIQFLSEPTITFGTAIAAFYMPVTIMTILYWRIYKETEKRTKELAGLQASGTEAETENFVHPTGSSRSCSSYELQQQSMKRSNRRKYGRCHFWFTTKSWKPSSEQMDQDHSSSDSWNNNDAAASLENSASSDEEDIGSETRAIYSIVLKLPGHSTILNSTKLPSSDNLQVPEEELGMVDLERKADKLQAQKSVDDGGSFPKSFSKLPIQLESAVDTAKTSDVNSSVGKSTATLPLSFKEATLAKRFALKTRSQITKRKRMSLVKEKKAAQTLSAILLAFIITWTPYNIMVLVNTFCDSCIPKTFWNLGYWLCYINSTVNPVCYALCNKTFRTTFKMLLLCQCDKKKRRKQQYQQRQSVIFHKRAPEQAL
In the case of `Cc1cc(OCc2ccncc2)nc2sc(C(=O)NCc3cccc(F)c3F)c(N)c12`, the ACh response, % max was 94.7 (inactive).

Take `COc1ccc(CNC(=O)c2sc3nc(OCc4ccncc4)cc(C)c3c2N)cc1`: the ACh response, % max is 90.1 (inactive).

For `Cc1cc(OCCN2CCOCC2)nc2sc(C(=O)NC(C)(C)C)c(N)c12`, the ACh response, % max was 96.8 (inactive).

Take `Cc1cc(OCc2ccncc2)nc2sc(C(=O)NCc3cc(F)ccc3F)c(N)c12`: the ACh response, % max is 96.3 (inactive).
